VDR inhibitor: blocks the human vitamin D receptor | AID 504847 | Potency, µM, hits mostly inhibitors | P11473 | 400,000 compounds, 0.93% hits | VDR-SRC2-3 peptide fluorescence polarization, 2 h
Target sequence (P11473 whole entry, looked up): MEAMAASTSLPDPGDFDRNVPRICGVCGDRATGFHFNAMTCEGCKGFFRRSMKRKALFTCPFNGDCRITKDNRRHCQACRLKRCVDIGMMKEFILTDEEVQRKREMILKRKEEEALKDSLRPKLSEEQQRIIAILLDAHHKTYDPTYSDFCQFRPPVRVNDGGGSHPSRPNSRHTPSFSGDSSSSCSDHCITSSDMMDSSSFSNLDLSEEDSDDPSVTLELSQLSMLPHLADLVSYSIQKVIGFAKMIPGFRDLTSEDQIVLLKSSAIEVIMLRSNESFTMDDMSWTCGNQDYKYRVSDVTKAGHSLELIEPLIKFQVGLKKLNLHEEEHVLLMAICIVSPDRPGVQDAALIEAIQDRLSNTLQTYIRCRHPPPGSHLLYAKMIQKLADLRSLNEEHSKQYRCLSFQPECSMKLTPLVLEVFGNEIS
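Fluorescence polarization assay of small-molecule disruption of VDR binding to coregulator peptide SRC2-3. Compounds and controls pin-transferred, then read after 2 h incubation at ambient room temperature.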
JMJD2A Tudor: JMJD2A Tudor domain (human) inhibition | O75164 | AlphaScreen JMJD2A-Tudor / H3K4me3 peptide binding | Potency, µM (doses to about 114 µM), usual class: inhibitors | 390,000 compounds, 4.4% hits; further: nearly all actives have a fitted effect of over 50% in size
G9a block: blocks human histone lysine methyltransferase G9a | Q96KQ7 | G9a H3K9 monomethylation, AlphaScreen, 2 h | Potency, µM (series often up to 102 µM), usual class: inhibitors | 350,000 compounds, 8.8% hits; further: nearly all actives have a fitted effect of over 75% in size
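Step 1: enzyme (final 20 nM) with compound, 15 min RT. Step 2: substrate peptide 500 nM and SAM 20 uM, 2 h RT. Step 3: anti-H3K9me1 antibody and AlphaScreen beads, 10 min, then plate read.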
HP1b binding inh: inhibitors of HP1-beta chromodomain binding to methylated histone tails. P83916. AlphaScreen HP1-beta / biotin-H3K9me3 peptide binding. Potency, µM (doses to about 114 µM), actives largely listed as inhibitors. 390,000 compounds, 0.56% hits; further: nearly all actives have a fitted effect of over 70% in size
Target sequence (P83916 whole entry, looked up): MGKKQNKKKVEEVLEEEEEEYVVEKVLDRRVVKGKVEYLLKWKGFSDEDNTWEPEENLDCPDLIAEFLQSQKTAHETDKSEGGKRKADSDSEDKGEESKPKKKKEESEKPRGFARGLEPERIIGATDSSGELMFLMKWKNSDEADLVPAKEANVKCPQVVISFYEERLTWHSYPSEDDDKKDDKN
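HP1-beta protein (50 nM final) preincubated 30 min at room temperature with biotinylated H3(1-18)K9me3 peptide (50 nM) in PBS pH 7.4, 0.01% Tween-20, then compound added for 30 min. AlphaScreen streptavidin donor/nickel chelate acceptor beads (10 ug/mL final), 30 min dark, luminescence read.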
PLK1 PBD inh: blocks phosphopeptide binding to human PLK1 polo-box domain. 360,000 compounds, 2.8% hits. Potency, µM, most hits filed as inhibitors. Plk1 PBD binding of FITC phosphopeptide, fluorescence polarization. P53350; further: series mostly up to about 57 µM; nearly all actives have a fitted effect of over 65% in size
BAZ2B block: inhibitors of human BAZ2B bromodomain; Q9UIF8; AlphaScreen BAZ2B-H3K14Ac peptide displacement; Potency, µM (doses to about 114 µM), most hits filed as inhibitors; 360,000 compounds, 4.4% hits; further: nearly all actives have a fitted effect of over 60% in size
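Compounds, titrated to a top concentration of 110 uM, were incubated 30 min at room temperature with preformed BAZ2B/acetyl-K14 H3 peptide complex (50 nM each). Proximity signal was measured by AlphaScreen after 20 min with beads.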
Each line names hits and unclear results; the compound was inactive in the other large screens; ! = repeats disagree. An excerpt weighted towards active compounds, which were near 11% of everything screened. The call rests on the fitted dose curve; in most records, active means well fitted curve in the direction sought with a large enough effect; inconclusive means small, poorly fitted or top-dose-only effect, or another doubt; inactive means no such curve, though single readings can be large; an effect the other way counts as inactive or inconclusive.

Cc1cc(C)n(C(=O)/C=C/c2cccs2)n1	BAZ2B block 56µM
Cc1ccc(CNC(=O)C2=CCN(S(=O)(=O)c3ccc(C)cc3)CC2)cc1	G9a block 32µM (no result: VDR inhibitor, JMJD2A Tudor, HP1b binding inh, PLK1 PBD inh)
COC(Cc1n[nH]c(=S)n1-c1ccc(Cl)cc1)OC	JMJD2A Tudor 14µM, G9a block inconclusive
CCC(C)NC(=O)c1ccc(C)c(NC(=O)C2=C(C)OCCS2)c1 (stereo not drawn)	none
CCOc1ccc(N=C/C=C/c2ccccc2)c(O)c1	VDR inhibitor inconclusive, JMJD2A Tudor 56.2µM, G9a block 50.1µM, HP1b binding inh inconclusive, PLK1 PBD inh inconclusive, BAZ2B block 35.5µM
CCOCCCNC(=O)CSc1nnc(-c2ccc(S(=O)(=O)N3CCCC3)cc2)n1C	none
S=C1SCCCN1Cc1ccc(Cl)cc1	none (no result: VDR inhibitor, JMJD2A Tudor, G9a block, HP1b binding inh, BAZ2B block)
Cc1ccc(N=C2C(=O)Nc3ccccc32)cc1C	none
CC(C)(C)c1ccc(NC(=O)COC(=O)c2ccc3ncsc3c2)cc1	none
COc1ccc(/C=N\NC(=O)C2C(=O)NCC2c2ccccc2)cc1O (stereo not drawn)	VDR inhibitor inconclusive, JMJD2A Tudor inconclusive, HP1b binding inh inconclusive, PLK1 PBD inh 2.99µM
O=C(NNC(=S)NC(=O)c1ccc(Br)cc1)c1cccc([N+](=O)[O-])c1	VDR inhibitor inconclusive, G9a block 35.5µM, PLK1 PBD inh 26.7µM
[O-][n+]1c2c(nn1-c1ccccc1)/C(=N/O)CCC2	none
O=C(NCCc1ccc(Cl)cc1)c1nnc(Cc2ccc(F)cc2)o1	none (no result: PLK1 PBD inh)
CSc1ccc(-c2nc3cnccn3c2Nc2ccc3c(c2)OCO3)cc1	JMJD2A Tudor inconclusive, G9a block 45µM, HP1b binding inh 45µM, BAZ2B block 11µM
CC(=O)Nc1cccc(-c2ccnc3c2CC(C)(C(=O)Nc2cccc(Oc4ccccc4)c2)O3)c1 (stereo not drawn)	none (no result: VDR inhibitor, JMJD2A Tudor, G9a block, HP1b binding inh, BAZ2B block)
S=c1[nH]nc(COc2ccc(Cl)cc2)n1-c1ccccc1	none
CC(=O)c1ccc(S(=O)(=O)Nc2c(C)nn(C)c2C)cc1	G9a block 45µM
O=C(O)c1ccc2c(c1)C(=O)N([C@]1(C(=O)O)C[C@H]1c1ccccc1)C2=O	none (no result: VDR inhibitor, HP1b binding inh, PLK1 PBD inh)
Cc1ccn(Cc2n[nH]c(=S)n2Cc2ccccc2)n1	JMJD2A Tudor 8.9µM, G9a block 3.2µM
CCCCOc1ccc(CNC(=O)c2ccc(NC(=O)N3CCCCc4ccccc43)cc2)cc1	none (no result: PLK1 PBD inh)
Cc1c(C)n(C)c2ccc(C(=O)NCCCN3CCCCC3C)cc12 (stereo not drawn)	JMJD2A Tudor inconclusive, BAZ2B block inconclusive
Cc1ccc(CSc2nnc(-c3ccccn3)n2Cc2cccs2)cc1	none (no result: VDR inhibitor, JMJD2A Tudor, G9a block, HP1b binding inh, BAZ2B block)
CC(C)=CCC/C(C)=C/C=C/C(C)=C/C=C/C(C)=C/C=C/C=C(C)/C=C/C=C(C)/C=C/C=C(\C)CCC=C(C)C	VDR inhibitor inconclusive, G9a block 20µM (no result: JMJD2A Tudor, HP1b binding inh, PLK1 PBD inh, BAZ2B block)
COCCCNC(=O)C1CCN(c2nnc(-n3cccc3CNc3ccc(C)cc3)s2)CC1	BAZ2B block inconclusive (no result: PLK1 PBD inh)
COc1ccc(/C=C/C(=O)NCC(c2ccc(F)cc2)N2CCOCC2)cc1OC (stereo not drawn)	G9a block 79µM
N#CC12C(=O)NC(=O)C1(C#N)C21CCCC1 (stereo not drawn)	none (no result: G9a block, BAZ2B block)
CCOC(=O)c1nnn(-c2nonc2N)c1-c1ccc(OC)cc1	G9a block inconclusive
S=c1[nH]nc(C2CCCCC2)n1/N=C/c1cccc(Cl)c1Cl	G9a block 8.9µM
CCOc1cc(/C=C2\SC(N)=NC2=O)ccc1O	G9a block 56µM
Cc1ccc(NC(=O)c2cncc(Br)c2)cc1S(=O)(=O)N(C)C	VDR inhibitor 44.7µM, JMJD2A Tudor 12.6µM, HP1b binding inh inconclusive, PLK1 PBD inh 15µM
COc1ccccc1/C=C/CN1CC(C)OC(C)C1 (stereo not drawn)	JMJD2A Tudor 3.2µM, G9a block inconclusive, HP1b binding inh inconclusive, BAZ2B block 45µM
NS(=O)(=O)c1cccc(NC(=O)COC(=O)Cc2ccc(S(=O)(=O)N3CCOCC3)s2)c1	none (no result: G9a block, BAZ2B block)
CCOC(=O)CSc1nnc(N)s1	JMJD2A Tudor 56µM, G9a block 18µM
O=C(CN1CCN(c2ccccc2F)CC1)c1ccc2cc[nH]c2c1	G9a block 25µM
COc1ccccc1NC(=O)c1ccc2nsnc2c1	JMJD2A Tudor 12.6µM
CCOC(=O)C1(C)C=C(Nc2ccc(C(N)=O)cc2)C(=O)N1c1ccccc1 (stereo not drawn)	none (no result: PLK1 PBD inh)
CCOC(=O)C(=O)NNc1cccc(C)c1C	G9a block 0.63µM
COC(=O)C(Cc1c[nH]c2ccccc12)NC(=O)COc1ccc(Cl)cc1Cl (stereo not drawn)	JMJD2A Tudor inconclusive, G9a block inconclusive (no result: PLK1 PBD inh)
O=C(Nc1ccncc1)c1ccccc1F	PLK1 PBD inh 27µM
COc1ccc(NCC(=O)N/N=C/C=C/c2ccccc2[N+](=O)[O-])cc1	JMJD2A Tudor 79.4µM, G9a block 11.2µM, BAZ2B block 39.8µM
CC(=O)c1ccc(S(=O)(=O)Nc2ccc(C(=O)N3CCC3)cc2)cc1	none
Cc1cccc(NC(=O)CSc2cc(C(=O)c3nccn3C)c3ccccc3n2)c1	JMJD2A Tudor inconclusive, G9a block 13µM
COc1cccc(/C=C/C(=O)c2cccc([N+](=O)[O-])c2)c1	VDR inhibitor inconclusive, JMJD2A Tudor inconclusive, BAZ2B block inconclusive (no result: G9a block)
CN1C(=O)/C(=N/OC(=O)c2ccccc2)c2ccccc21	G9a block inconclusive, PLK1 PBD inh 12µM
O=C(CC1N=C2c3ccccc3N=C(SCC(=O)Nc3ccc(F)cc3)N2C1=O)NCc1ccc2c(c1)OCO2 (stereo not drawn)	none (no result: PLK1 PBD inh)
CCCCOc1ccc(/C=N/Nc2cc(N3CCOCC3)nc(C)n2)cc1	none (no result: G9a block)
CCCn1cnc2c(N)c(C)c(C)cc21	G9a block 1.78µM
COc1ccc(N2CCN(C(c3ccccc3OC)c3nnnn3C3CCCC3)CC2)cc1 (stereo not drawn)	JMJD2A Tudor 56.2µM, G9a block 15.8µM, HP1b binding inh inconclusive, BAZ2B block 44.7µM
NC(=O)C1CCN(c2nc3ccccc3nc2NS(=O)(=O)c2ccc(Br)cc2)CC1	none (no result: G9a block, BAZ2B block)
COc1ccc(Br)cc1CN(C)CC(=O)Nc1cccc(S(=O)(=O)N2CCCC2)c1	JMJD2A Tudor 25µM, HP1b binding inh inconclusive (no result: G9a block, BAZ2B block)
Cc1ccc(NC(=O)CN2C(=O)CCn3nc(-c4cccn4C)cc32)cc1	BAZ2B block inconclusive (no result: PLK1 PBD inh)
COc1ccc2sc(N(Cc3cccnc3)C(=O)c3ccc4c(c3)OCCO4)nc2c1	JMJD2A Tudor inconclusive, BAZ2B block inconclusive (no result: PLK1 PBD inh)
COc1ccc(/C=N/NC(=O)c2ccc3c(c2)OCO3)cc1	G9a block 79µM, BAZ2B block inconclusive
CC(=O)Nc1ccc(N2CCCC(C)C2)c([N+](=O)[O-])c1 (stereo not drawn)	JMJD2A Tudor inconclusive, G9a block inconclusive, HP1b binding inh inconclusive, BAZ2B block 35µM
Cc1nn(Cc2ccc(Cl)c(Cl)c2)c(C)c1NC(=O)c1cc(-c2ccc3c(c2)OCO3)on1	G9a block 56µM, BAZ2B block 50µM
O=C(Cc1ccc(Cl)cc1)NCCS(=O)(=O)N1CCN(c2ccccc2F)CC1	none
Cc1cc(Br)ccc1OCCCCN1CCC(C)CC1	JMJD2A Tudor 2.5µM, G9a block 11µM, HP1b binding inh inconclusive, BAZ2B block inconclusive
Cc1ccc(S(=O)(=O)NCC(=O)OCC(=O)NCCc2ccccc2)cc1	none
Cc1cc2nc3s/c(=C/c4ccc(-c5ccccc5C(=O)O)o4)c(=O)n3c2cc1C	JMJD2A Tudor 32µM, G9a block 3.5µM, HP1b binding inh inconclusive, PLK1 PBD inh inconclusive, BAZ2B block 50µM
